Reference: paper PMC4336329 (PLoS ONE, 2015)
Out of some 310,000 compounds screened, about 14,000 (4.5%) showed an effect of 50% or more. Effects have a minus sign here. This excerpt belongs to a sample that is enriched for strong results.

target: human ether-à-go-go-related gene (hERG) potassium channel (human, UniProt Q12809); experiment: primary screen, population patch clamp on CHO cells stably expressing hERG; higher = less effect of the substance
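Also: peak tail current of the secondary pulse compared with the same well before compound.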

Sequence of human ether-à-go-go-related gene (hERG) potassium channel (Q12809 whole entry, looked up): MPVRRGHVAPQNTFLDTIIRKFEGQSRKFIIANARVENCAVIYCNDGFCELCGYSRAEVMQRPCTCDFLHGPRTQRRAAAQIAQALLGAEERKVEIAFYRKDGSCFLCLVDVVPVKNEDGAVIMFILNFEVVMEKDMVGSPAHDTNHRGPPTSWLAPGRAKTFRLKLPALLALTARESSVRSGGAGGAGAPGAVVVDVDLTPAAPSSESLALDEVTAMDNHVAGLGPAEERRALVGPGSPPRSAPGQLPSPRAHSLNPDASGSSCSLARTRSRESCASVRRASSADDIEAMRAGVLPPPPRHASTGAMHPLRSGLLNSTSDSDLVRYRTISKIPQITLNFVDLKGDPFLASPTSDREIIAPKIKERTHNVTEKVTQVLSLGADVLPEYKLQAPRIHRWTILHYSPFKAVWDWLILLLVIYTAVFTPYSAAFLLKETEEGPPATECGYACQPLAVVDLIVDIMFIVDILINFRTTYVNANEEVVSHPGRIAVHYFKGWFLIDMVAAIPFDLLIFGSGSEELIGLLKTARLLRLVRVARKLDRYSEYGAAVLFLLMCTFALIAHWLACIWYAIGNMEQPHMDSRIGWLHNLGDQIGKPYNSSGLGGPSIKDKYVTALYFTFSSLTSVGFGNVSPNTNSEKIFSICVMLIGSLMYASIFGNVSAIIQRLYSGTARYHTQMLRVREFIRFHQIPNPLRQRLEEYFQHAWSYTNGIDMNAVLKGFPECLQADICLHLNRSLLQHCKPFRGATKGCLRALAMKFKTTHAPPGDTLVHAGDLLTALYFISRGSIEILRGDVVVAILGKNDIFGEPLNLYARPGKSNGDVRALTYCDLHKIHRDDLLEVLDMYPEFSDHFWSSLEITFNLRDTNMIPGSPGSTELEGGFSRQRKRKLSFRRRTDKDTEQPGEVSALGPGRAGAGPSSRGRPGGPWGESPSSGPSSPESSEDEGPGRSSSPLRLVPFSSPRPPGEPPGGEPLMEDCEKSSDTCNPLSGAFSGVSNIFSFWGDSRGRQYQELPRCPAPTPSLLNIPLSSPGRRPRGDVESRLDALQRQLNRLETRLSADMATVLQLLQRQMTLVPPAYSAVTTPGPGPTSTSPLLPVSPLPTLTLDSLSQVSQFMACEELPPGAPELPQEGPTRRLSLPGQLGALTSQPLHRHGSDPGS

Compound	hERG current change (%, negative = inhibition) at 10uM [%]
COCc1nc2ccccc2n1CCc1ccccc1	-33.6
COc1ccc(C2(C(=O)Nc3ccccc3)CCOCC2)cc1	-14.2
COc1ccc(S(=O)(=O)N2CCCC2C(=O)NCc2ccccc2Cl)cc1 (stereo not drawn)	-12.4
CC1(C)CC(=O)C=C(NNC(=O)C2CCCCC2)C1	8.47
O=C(CSc1ccccn1)Nc1ccc2c(c1)OCCO2	8.07
CCn1c(SCc2nc(-c3ccccc3)no2)nnc1-c1cccs1	-61.2
CC(C)c1nc2oc3c(NCc4cccnc4)ncnc3c2c2c1CCC2	-50.2
CCN(CC(=O)NCc1ccc(F)cc1)C(=O)COc1ccc(C)c(C)c1	-53.6
Cc1nc(N2CCN(c3ccccn3)CC2)c2c(C)c(C(=O)Nc3ccc(F)cc3)sc2n1	-76.4
O=C1CN(C(=O)CN2CCOCC2)C(c2ccccc2)c2cc(Br)ccc2N1 (stereo not drawn)	-32.3
O=C(CCNC(=O)c1ccc(Br)cc1)Nc1cccc(S(=O)(=O)N2CCCCCC2)c1	-34.1
Cc1ccc(C)c(NC(=O)COc2cccc3c2CCN(Cc2ccccc2)C3=O)c1	-10.1
O=C(NCCCNC(=O)c1ccc(F)cc1)c1ccc(F)cc1	7.81
Cc1ccc(CN2C(=O)[C@@H]3Cc4c([nH]c5ccccc45)C(C)(C)N3C2=O)cc1	7.62
COc1ccc(C(=O)c2coc3ccc(O)cc23)cc1	7.61
CCN(c1ccccc1)S(=O)(=O)c1ccc(C(=O)N(C)CCc2ccc(OC)c(OC)c2)cc1	-13.8
CN(C)S(=O)(=O)c1ccc(C(=O)Nc2cc(S(=O)(=O)Nc3ccccc3Cl)ccc2N2CCCCC2)cc1	25.5
COC1CCN(C(=O)c2ccc(OC3CCN(CCc4ccccc4)CC3)cc2)CC1	-29.8
Br.O=C(CN1C2=NCCN2c2ccccc21)C12CC3CC(CC(C3)C1)C2	-72.7
O=C(COc1ccc(Br)cc1)N1CCOCC1	-0.627
CCN(CC)S(=O)(=O)c1ccc2oc(Nc3ccc(OC)cc3OC)nc2c1	9.24
Cc1[nH]c2ccccc2c1C1(O)C(=O)N(C(C)C)c2ccccc21 (stereo not drawn)	16.7
O=C(COc1ccc(/C=N/NC(=O)c2ccccc2O)cc1)Nc1ccc([N+](=O)[O-])cc1	13.7
Cc1cc(C)n(CCOc2ccc(Br)cc2)n1	1.08
CC(=O)Nc1ccc(S(=O)(=O)N2CCC(n3cnc4cc(F)ccc43)CC2)cc1	-65.7
COc1cccc(OC)c1C(=O)Nc1ccccc1N1CCCC1	-74.6
OC(CNCCc1ccc(Cl)cc1)COCc1ccco1 (stereo not drawn)	-44.6

Compound	hERG current change (%, negative = inhibition) at 10uM [%]
O=C(CN(c1ccccc1)S(=O)(=O)c1ccccc1[N+](=O)[O-])Nc1ccccc1C(=O)N1CCOCC1	3.76
Cc1cccc(N(CC(=O)NC2CCCCC2)C(=O)c2ccc(C)s2)c1	-24.7
COc1ccc(C2C3=C(CCCC3=O)Nc3nc(SCc4ccc(C(=O)O)cc4)nn32)cc1OC (stereo not drawn)	-3.79
Cc1ccc(Cl)cc1NC(=S)N(CCCN1CCOCC1)Cc1ccccn1	-34.3
COc1ccc(C(=O)N2CCN(C3CCN(Cc4ccccc4)CC3)CC2)cc1OC	-42.8
CC(=O)OCc1c(C(F)(F)F)nn(C)c1SCc1ccc(Cl)cc1	8.19
O=[N+]([O-])c1cccc(N(CC2CO2)S(=O)(=O)c2ccccc2)c1 (stereo not drawn)	-5.4
O=C(NCCCN1CCCC1=O)Nc1ccc(Cl)cc1	2.13
OC(COc1ccccc1)CN1CCCC1 (stereo not drawn)	14.5
O=C(Nc1ccccc1N1CCOCC1)c1ccc(Cl)c(S(=O)(=O)NCc2ccco2)c1	-51.8
O=C(Nc1ccccc1F)Nc1ccc([N+](=O)[O-])cc1Cl	18.4
CCOc1ccc(NC(=S)NN2C(C)CCCC2C)cc1 (stereo not drawn)	6.62
O=[N+]([O-])c1ccc(NCc2ccccc2)c2nonc12	19.7
Cc1ccc(CCNC(=O)C2CCN(S(=O)(=O)c3ccc4c(c3)NC(=O)CO4)CC2)cc1	-1.82
Cc1ccc2c(c1)sc(=NC(=O)C1CC1)n2C	-4.01
COc1ccc2c(C)c(CCC(=O)NCCCN3CCCC3=O)c(=O)oc2c1C	1.56
CCOC(=O)N1CCN(S(=O)(=O)c2ccc(C)cc2)C1c1ccc(OC)cc1 (stereo not drawn)	-11.9
CCc1ncc(CN2CCCC(C(=O)Nc3cccc(-c4cccc(C)c4)c3)C2)cn1 (stereo not drawn)	-48.8
Cc1cc(C)cc(NC(=O)c2cc(C)nn2C)c1	0.0741
Cc1nc2sc3c(c2c(=O)n1/N=C/c1ccco1)CCCC3	16.8
O=C(c1cnc2n(c1=O)CCS2)N1CCN(c2ccc([N+](=O)[O-])cc2)CC1	-63
Nc1ccccc1NC1=CC(=O)CC(c2ccco2)C1 (stereo not drawn)	10.4
CCCN1C(=O)/C(=C/C=C2\N(CC)c3ccccc3C2(C)C)SC1=S	8.96
CN(N)N=Nc1nc2c([nH]1)c(=O)n(C)c(=O)n2C	0.0258
O=C1CC(N2CCCCC2)C(=O)N1c1ccccc1 (stereo not drawn)	-3.42
N=c1c2c3c(sc2nc2n1CCCCC2)CCCC3	-45.2
CC(=O)c1cccc(CN2CCC(CO)(CCOc3ccccc3)CC2)c1	-41.5
